The structures appear in SMILES notation. Calls of active or inactive are those of the source.

The record followed here is PubChem BioAssay.

The nature of assay [1]: small molecules captured by biotinylated probe aFSTL3 – biochemical, small-molecule microarray, fluorescence 635/667, stem cell growth factor project, primary screen (AID 1064).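 Note: measures binding of the biotinylated anti-FSTL3 antibody to printed compounds.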 The settings on record: higher = more signal.
Assay [2] in a line: binders from COS7 lysate, DM2A8 probe, primary screen, torsin A project, cell lysate, small-molecule microarray, fluorescence 635/667 (AID 1065). The settings on record: higher = more signal, COS7 lysate expressing mutant human TOR1A.
Assay [3] in a line: small molecules captured by biotinylated probe aFGF2 – biochemical, small-molecule microarray, fluorescence 635/667, stem cell growth factor project, primary screen (AID 1067).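 Note: measures binding of biotinylated aFGF2 protein to printed compounds on slides; z-score merges feature fluorescence and signal-to-noise across triplicate slides.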 The settings on record: higher = more signal.
Assay [4] is described as follows: small molecules captured by biotinylated probe aFGF10 – biochemical, small-molecule microarray, fluorescence 635/667, stem cell growth factor project, primary screen (AID 1071).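 Note: score merges 667 nm spot intensity and signal to noise from triplicate slides.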 The settings on record: higher = more signal.
In assay [5] the target is Neurogenic locus notch homolog protein 2 (Homo sapiens) (UniProt Q04721). The assay can be described thus: small molecules binding Notch2 protein – biochemical, small-molecule microarray, 635 nm fluorescence, stem cell growth factors, primary screen (AID 1073). The settings on record: higher = more signal.
Chain of Neurogenic locus notch homolog protein 2 (Homo sapiens) (Q04721 whole entry, looked up, canonical isoform): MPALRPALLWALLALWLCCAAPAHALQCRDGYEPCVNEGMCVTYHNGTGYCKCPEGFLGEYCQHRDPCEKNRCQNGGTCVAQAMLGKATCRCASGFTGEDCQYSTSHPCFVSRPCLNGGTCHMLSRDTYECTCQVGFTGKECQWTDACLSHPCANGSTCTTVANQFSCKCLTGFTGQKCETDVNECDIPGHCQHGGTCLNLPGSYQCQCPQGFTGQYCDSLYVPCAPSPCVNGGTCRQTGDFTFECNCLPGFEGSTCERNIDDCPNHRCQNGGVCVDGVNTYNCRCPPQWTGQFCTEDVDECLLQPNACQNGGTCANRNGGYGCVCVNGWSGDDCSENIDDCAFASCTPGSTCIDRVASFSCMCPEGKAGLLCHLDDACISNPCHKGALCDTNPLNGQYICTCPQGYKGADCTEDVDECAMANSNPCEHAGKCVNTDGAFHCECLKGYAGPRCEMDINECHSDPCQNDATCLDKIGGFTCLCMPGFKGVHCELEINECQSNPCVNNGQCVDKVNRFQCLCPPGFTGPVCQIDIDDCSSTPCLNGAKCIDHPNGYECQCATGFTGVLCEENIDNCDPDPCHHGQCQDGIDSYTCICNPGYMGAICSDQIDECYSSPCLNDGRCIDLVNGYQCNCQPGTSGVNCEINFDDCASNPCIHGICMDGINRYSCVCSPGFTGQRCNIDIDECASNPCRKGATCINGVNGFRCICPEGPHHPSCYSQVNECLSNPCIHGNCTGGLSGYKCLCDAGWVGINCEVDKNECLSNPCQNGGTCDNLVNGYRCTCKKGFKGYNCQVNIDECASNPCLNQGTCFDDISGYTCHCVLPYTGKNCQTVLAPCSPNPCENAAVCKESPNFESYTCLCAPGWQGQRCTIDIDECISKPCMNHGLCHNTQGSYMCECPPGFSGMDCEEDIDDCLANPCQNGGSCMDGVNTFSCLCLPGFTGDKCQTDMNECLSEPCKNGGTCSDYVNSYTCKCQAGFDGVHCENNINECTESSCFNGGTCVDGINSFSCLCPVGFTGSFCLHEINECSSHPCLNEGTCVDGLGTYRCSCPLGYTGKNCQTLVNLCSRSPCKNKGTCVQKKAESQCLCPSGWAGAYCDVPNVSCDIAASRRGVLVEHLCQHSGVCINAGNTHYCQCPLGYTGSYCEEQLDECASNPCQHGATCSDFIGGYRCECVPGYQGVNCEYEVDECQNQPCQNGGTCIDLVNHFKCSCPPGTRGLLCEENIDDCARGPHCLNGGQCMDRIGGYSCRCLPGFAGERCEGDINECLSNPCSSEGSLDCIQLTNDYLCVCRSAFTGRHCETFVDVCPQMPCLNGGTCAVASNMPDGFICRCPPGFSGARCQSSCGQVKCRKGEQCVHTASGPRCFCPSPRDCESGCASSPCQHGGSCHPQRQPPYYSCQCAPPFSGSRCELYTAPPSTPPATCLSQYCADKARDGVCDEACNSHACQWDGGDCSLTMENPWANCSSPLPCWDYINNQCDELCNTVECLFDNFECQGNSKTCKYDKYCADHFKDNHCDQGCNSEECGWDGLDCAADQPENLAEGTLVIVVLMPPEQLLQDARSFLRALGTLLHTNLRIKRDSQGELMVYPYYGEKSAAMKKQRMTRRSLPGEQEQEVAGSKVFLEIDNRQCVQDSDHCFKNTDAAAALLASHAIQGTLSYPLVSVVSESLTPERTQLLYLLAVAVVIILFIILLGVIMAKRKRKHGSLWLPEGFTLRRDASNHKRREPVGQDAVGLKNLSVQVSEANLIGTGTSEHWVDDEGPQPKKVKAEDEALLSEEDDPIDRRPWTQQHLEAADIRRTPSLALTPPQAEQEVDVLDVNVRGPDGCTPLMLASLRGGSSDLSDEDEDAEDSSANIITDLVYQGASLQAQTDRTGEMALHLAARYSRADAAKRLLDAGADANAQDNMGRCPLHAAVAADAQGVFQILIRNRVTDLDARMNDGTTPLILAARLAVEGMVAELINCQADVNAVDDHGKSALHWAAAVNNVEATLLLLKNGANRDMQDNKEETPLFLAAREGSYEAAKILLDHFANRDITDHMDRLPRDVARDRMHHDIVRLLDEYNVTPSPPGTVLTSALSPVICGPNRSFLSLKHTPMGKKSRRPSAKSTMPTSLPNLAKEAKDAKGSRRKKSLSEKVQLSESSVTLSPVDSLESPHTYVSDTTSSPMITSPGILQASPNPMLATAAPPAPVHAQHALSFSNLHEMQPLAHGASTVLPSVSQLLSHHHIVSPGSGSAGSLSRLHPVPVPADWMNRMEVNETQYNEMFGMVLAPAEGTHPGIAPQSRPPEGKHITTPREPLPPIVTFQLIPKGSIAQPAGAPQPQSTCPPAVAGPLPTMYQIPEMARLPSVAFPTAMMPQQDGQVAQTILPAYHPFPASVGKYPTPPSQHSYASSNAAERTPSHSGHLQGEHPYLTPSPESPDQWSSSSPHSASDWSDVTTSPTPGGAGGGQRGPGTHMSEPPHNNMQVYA
Assay [6] deals with Pro-neuregulin-1, membrane-bound isoform (Homo sapiens) (UniProt Q02297). As to the kind of experiment: small molecules binding neuregulin-1 protein – biochemical, small-molecule microarray, fluorescence 635/667, psychiatric disease protein project, primary screen (AID 1075).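 Note: score combines 667 nm spot fluorescence with signal to noise.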 Particulars: NRG1 binding, 635 nm fluorescence, higher = more signal.
Chain of Pro-neuregulin-1, membrane-bound isoform (Homo sapiens) (Q02297 whole entry, looked up, the tested form may be a part, canonical isoform): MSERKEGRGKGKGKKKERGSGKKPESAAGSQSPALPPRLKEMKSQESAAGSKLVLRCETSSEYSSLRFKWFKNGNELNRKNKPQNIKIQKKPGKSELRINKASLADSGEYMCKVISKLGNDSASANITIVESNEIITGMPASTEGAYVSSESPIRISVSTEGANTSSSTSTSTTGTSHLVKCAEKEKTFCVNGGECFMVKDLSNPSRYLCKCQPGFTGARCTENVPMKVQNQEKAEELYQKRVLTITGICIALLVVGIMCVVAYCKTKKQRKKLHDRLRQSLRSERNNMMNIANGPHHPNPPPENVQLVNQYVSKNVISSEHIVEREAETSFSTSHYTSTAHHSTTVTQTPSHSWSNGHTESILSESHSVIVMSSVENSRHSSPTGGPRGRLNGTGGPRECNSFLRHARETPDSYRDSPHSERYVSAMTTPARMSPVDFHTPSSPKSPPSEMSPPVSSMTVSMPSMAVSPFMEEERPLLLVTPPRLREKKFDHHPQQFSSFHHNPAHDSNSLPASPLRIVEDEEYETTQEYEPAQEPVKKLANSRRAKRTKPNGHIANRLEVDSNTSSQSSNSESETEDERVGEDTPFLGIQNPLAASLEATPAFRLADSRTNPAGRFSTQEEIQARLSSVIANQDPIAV
Assay [7] relates to Neuregulin-1 EGF-like domain. The assay can be described thus: small molecules binding NRG1 EGF domain – biochemical, small-molecule microarray, 635 nm fluorescence, primary screen (AID 1081).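 Note: binding of the protein to compounds printed on small-molecule microarray slides.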 The settings on record: higher = more signal.
Assay [8] can be described thus: FRG1 expression reporter modulators in myotubes – cell-based, C2C12 myotubes, firefly/Renilla luciferase, luminescence, FRG1 inhibition for FSHD, primary screen (AID 1084). The settings on record: FRG1 promoter luciferase, higher = more signal, called active from +8 up or from −8 down.
Assay [9] is described as follows: small molecules captured by biotinylated probe aFST – biochemical, small-molecule microarray, fluorescence 635/667, stem cell growth factor project, primary screen (AID 1086).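 Note: score merges 667 nm fluorescence with signal-to-noise of each printed compound spot.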 Particulars: higher = more signal.
A short description of assay [10]: binders of probe aHhip on microarray, primary screen, stem cell growth factor project, biochemical, small-molecule microarray, fluorescence 635/667 (AID 1087).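 Note: score merges spot fluorescence at 667nm with spot signal to noise ratio.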 Particulars: higher = more signal.
The subject of assay [11] is PRMT1 (protein arginine N-methyltransferase 1). The assay can be described thus: small molecules binding arginine methyltransferase PRMT1 – biochemical, small-molecule microarray, 635 nm fluorescence, primary screen (AID 1088).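 Note: binding of Prmt1 protein to compounds spotted on small-molecule microarray slides.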 The settings on record: higher = more signal.
Assay [12] is described as follows: growth effects on S. cerevisiae YJM789 – YJM789 clinical isolate, OD600, 24 h, basal, primary screen (AID 1089).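 Note: growth of clinical yeast isolate S. cerevisiae YJM 789 seeded 1000 cells per well; test concentration not given here.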 The settings on record: higher = more signal, called active from +8 up or from −8 down.
The nature of assay [13]: S. pombe growth modifiers, basal conditions – strain 972, OD600, 24 h, no modulator, primary screen (AID 1090).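 Note: basal condition with compound alone and no growth modifier present; test concentration not given here.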 Particulars: S. pombe 972 growth, higher = more signal, called active from +8 up or from −8 down.
A short description of assay [14]: budding yeast growth modifiers under rapamycin – strain BY4716, OD600, 96 h, primary screen (AID 1091). Note: test concentration not given here. Particulars: S. cerevisiae BY4716 + rapamycin, higher = more signal, called active from +8 up or from −8 down.
In assay [15] the target is Torsin-1A-interacting protein 2 (Homo sapiens) (UniProt Q8NFQ8). The assay can be described thus: small molecules binding lysate-expressed LULL1 – cell lysate, human LULL1 lysate, 635/667 nm fluorescence, primary screen (AID 1092).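 Note: probe is lysate of COS7 cells overexpressing human LULL1; score merges per-feature 667 nm fluorescence with signal-to-noise.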 The settings on record: small-molecule microarray, hLULL1 lysate binding, 635 nm fluorescence; higher = more signal.
Chain of Torsin-1A-interacting protein 2 (Homo sapiens) (Q8NFQ8 whole entry, looked up): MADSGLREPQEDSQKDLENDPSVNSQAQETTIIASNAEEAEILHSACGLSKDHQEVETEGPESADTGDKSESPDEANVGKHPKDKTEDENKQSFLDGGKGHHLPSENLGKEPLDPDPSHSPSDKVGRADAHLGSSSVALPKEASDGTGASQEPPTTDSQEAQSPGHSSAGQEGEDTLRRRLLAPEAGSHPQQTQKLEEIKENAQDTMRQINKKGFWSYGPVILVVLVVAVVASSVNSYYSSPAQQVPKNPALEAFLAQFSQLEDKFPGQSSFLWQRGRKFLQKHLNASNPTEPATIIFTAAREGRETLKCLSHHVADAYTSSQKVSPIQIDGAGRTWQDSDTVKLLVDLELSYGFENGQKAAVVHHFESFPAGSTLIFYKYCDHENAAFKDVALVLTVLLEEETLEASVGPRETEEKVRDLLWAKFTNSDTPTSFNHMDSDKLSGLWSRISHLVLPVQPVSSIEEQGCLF
Assay [16] can be described thus: optical density change of DRC41 E. coli – strain DRC41, OD650, 24 h, E. coli filamentation project, primary screen (AID 1093).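 Note: MC1000 strain lacking acrAB efflux and sulA so SOS filamentation is blocked; test concentration not given here.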 Particulars: E. coli DRC41 growth, higher = more signal, called active from +8 up or from −8 down.
Assay [17] is described as follows: probe aLefty2 binding to arrayed compounds – biochemical, biotinylated probe, 635/667 nm fluorescence, primary screen (AID 1094).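 Note: score merges spot fluorescence near 667 nm with spot signal-to-noise ratio.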 Particulars: small-molecule microarray, higher = more signal.
In assay [18] the test system is Noggin (protein binding on small-molecule microarray). The assay can be described thus: small molecules binding Noggin protein – biochemical, 635/667 nm fluorescence, primary screen (AID 1095).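 Note: score merges 667 nm feature fluorescence with signal to noise over triplicate slides.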 Particulars: 635 nm fluorescence, higher = more signal.
Assay [19] deals with Neurogenic locus notch homolog protein 3 (Homo sapiens) (UniProt Q9UM47). The assay can be described thus: small molecules binding NOTCH3 protein – biochemical, 635/667 nm fluorescence, primary screen (AID 1096). The settings on record: small-molecule microarray, 635 nm fluorescence, higher = more signal.
Assay [20] can be described thus: probe aEGFR binding to arrayed compounds – biochemical, biotinylated probe, 635/667 nm fluorescence, primary screen (AID 1097).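 Note: probe is a biotinylated anti-EGFR antibody binding compounds printed on slides; score combines fluorescence near 667 nm and signal to noise of each spot.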 Particulars: small-molecule microarray, higher = more signal.

As for `CN(C)C(=O)[C@@]1(Cc2ccccc2)N=C(c2ccc(OCCCO)cc2)O[C@H]1c1ccccc1CN=[N+]=[N-]`, the composite z-score in assay [1] turned out to be 1.35; in assay [2], 1.92; in assay [3], 0.423; in assay [4] it was 1.13; in [5], 1.46; in assay [6], 1.96. Also, the composite z-score in assay [7] was 1.2; in assay [9], 1.42; in assay [10] it was 0.898; in assay [11], 1.56; in [15], 3.17; in assay [17], 0.578. In addition, the composite z-score turned out to be 0.801 in assay [18], 0.969 in [19] and 0.361 in [20]. For the same molecule, the z-score was -1.47 (inactive) in [8]; -1.88 (inactive) in [12]; -0.31 (inactive) in assay [13]; 0.477 (inactive) in [14]; 0.73 (inactive) in assay [16].

Take `O=C1O[C@@H](c2ccccc2)[C@@H](c2ccccc2)N2[C@@H](c3ccc(OCCO)cc3)[C@]3(C(=O)Nc4ccc(C#CCCO)cc43)[C@@H](C(=O)N3CCCCCCC3)[C@H]12`: the composite z-score in assay [1] turned out to be 3.26; in assay [2] it was 2.28; in [3] it was 0.702; in [4], 1.12; in [5] it was 1.36; in [6], 2.02. The composite z-score in assay [7] was 1.18; in assay [9], 3.04; in assay [10], 2.53; in [11] it was 1.54; in [15], 3.83; in assay [17], 1.35. Further, the composite z-score in assay [18] is 1.39; in assay [19], 1.08; in [20], 0.249. For the same molecule, the z-score in assay [8] was -1.99 (inactive); in assay [12], 1.15 (inactive); in assay [13], -0.507 (inactive); in assay [14], 2.23 (inactive); in assay [16], 0.694 (inactive).

As to `C=CCNC(=O)[C@H]1[C@@H]2C(=O)O[C@@H](c3ccccc3)[C@@H](c3ccccc3)N2[C@@H](c2ccc(O)cc2)[C@]12C(=O)N(C(=O)OCCOC)c1ccc(C#CC3=CCCCC3)cc12`, the composite z-score was 0.484 in assay [1]; 1.24 in [2]; 0.008 in assay [3]; 0.72 in assay [4]; 1.05 in [5]; 2.03 in assay [6]. The composite z-score is 1.06 in assay [7]; 2.01 in assay [9]; 1.75 in [10]; 1.54 in assay [11]; 3.14 in [15]; 0.862 in assay [17]. In addition, the composite z-score in assay [18] is 1.78; in [19], 1; in assay [20] it was -0.21. Moreover, the z-score in assay [8] was -0.829 (inactive); in [12] it was 0.576 (inactive); in [13] it was 0.111 (inactive); in assay [14], 1.12 (inactive); in assay [16], 0.111 (inactive).

With `COCCOC(=O)N1C(=O)[C@@]2(c3ccccc31)[C@H](C(N)=O)[C@H]1C(=O)O[C@H](c3ccccc3)[C@H](c3ccccc3)N1[C@@H]2c1ccccc1OCCO`, the composite z-score came out at 0.0407 in assay [1]; 1.67 in assay [2]; 0.147 in assay [3]; 0.937 in assay [4]; 0.899 in [5]; 1.42 in [6]. Further, the composite z-score in [7] was determined as 1.11; in [9], 0.521; in assay [10], 0.234; in [11], 1.53; in assay [15] it was 1.84; in [17] it was 0.16. The composite z-score in assay [18] is 1.32; in assay [19], 1.12; in assay [20], 0.261. Moreover, the z-score in assay [8] is -0.732 (inactive); in assay [12], 0.438 (inactive); in assay [13], -0.142 (inactive); in assay [14] it was 3.11 (inactive); in assay [16], 1.24 (inactive).

`Cc1cc2c(nc1C)CCCN2CC(O)CN1CCN(C)CC1` (stereo not given): the composite z-score in assay [1] was determined as 0.499; in [2], 0.382; in assay [3], 0.0138; in [4] it was 0.575; in assay [5], 0.273; in assay [6], 0.462. Also, the composite z-score was 0.346 in assay [7]; 0.758 in [9]; 0.744 in assay [10]; 1.25 in assay [11]; 0.9 in [15]; -0.294 in assay [17]. For the same molecule, the composite z-score in assay [18] is 0.578; in [19], 0.915; in assay [20], -0.169. The z-score in assay [8] was -0.323 (inactive); in assay [12], -0.525 (inactive); in assay [13], 0.277 (inactive); in assay [14] it was -0.856 (inactive); in assay [16], -0.384 (inactive).
